From the supplement of paper PMC11060735
Where “and” joins values, the source holds several entries; their conditions need not be identical. Equal values may be shown once. Where a name gives a salt, the structure may show the parent alone. The campaign covered roughly 1,800 compounds. About 50 (3%) showed activity. The entries come from a sample that favours actives as a whole.

Each molecule was assayed on mouse p16Ink4a+/- lung fibroblasts (INKBRITE, bleomycin-injured) (assay: percentage of GFP+ (p16Ink4a+) fibroblasts among all cells in well; higher = less depletion of p16Ink4a+ cells, active = 20 or less). Conditions: 1 µM; 3 days.

SMILES	percentage of GFP+
CC(C)(OCc1nn(Cc2ccccc2)c2ccccc12)C(=O)O [Bindarit]	45.3% (inactive)
Cc1cc(Nc2cc(CN3CCOCC3)c3nc(C)c(Cc4ccc(Cl)cc4F)n3n2)[nH]n1	43.7% (inactive)
Cn1c(=O)n(-c2ccc(C(C)(C)C#N)cc2)c2c3cc(-c4cnc5ccccc5c4)ccc3ncc21 [Dactolisib]	36% (inactive)
O=C(O)c1cc(-c2ccccc2)nc2ccccc12 [Cinchophen]	46.7% (inactive)
Cc1ccc(NC(=O)c2ccc(CN3CCN(C)CC3)cc2)cc1Nc1nc(-c2cccnc2)cs1 [Masitinib]	30.8% (inactive)
COc1cccc2c1C(=O)c1c(O)c3c(c(O)c1C2=O)C[C@@](O)(C(C)=O)C[C@@H]3O[C@H]1C[C@H](N)[C@H](O)[C@H](C)O1 [Daunorubicin]	24.3% (inactive)
CO[C@H]1C[C@@H]2CC[C@@H](C)[C@@](O)(O2)C(=O)C(=O)N2CCCC[C@H]2C(=O)O[C@H]([C@H](C)C[C@@H]2CC[C@@H](O)[C@H](OC)C2)CC(=O)[C@H](C)/C=C(\C)[C@@H](O)[C@@H](OC)C(=O)[C@H](C)C[C@H](C)/C=C/C=C/C=C/1C [Rapamycin]	37.8% (inactive)
COc1ccc(NS(=O)(=O)c2sc3ccc(Cl)cc3c2C)cc1N1CCNCC1	59.1% (inactive)
CCOc1nc2cccc(C(=O)OC(C)OC(=O)OC3CCCCC3)c2n1Cc1ccc(-c2ccccc2-c2nn[nH]n2)cc1 (configuration not stated) [Candesartan Cilextil]	44.8% (inactive)
CC(=O)c1cc([N+](=O)[O-])c(Sc2cccc(Cl)c2Cl)s1	41.2% (inactive)
COc1cc([C@@H]2c3cc4c(cc3[C@@H](O[C@@H]3O[C@@H]5CO[C@@H](C)O[C@H]5[C@H](O)[C@H]3O)[C@H]3COC(=O)[C@H]23)OCO4)cc(OC)c1O [Etoposide]	19.3% (active)
CC[C@]1(O)C[C@@H]2CN(CCc3c([nH]c4ccccc34)[C@@](C(=O)OC)(c3cc4c(cc3OC)N(C)[C@@H]3C45CCN4CC=C[C@](CC)([C@H]45)[C@@H](OC(C)=O)[C@]3(O)C(=O)OC)C2)C1 (some centres not stated) [Vinblastine]	24.8% (inactive)
CC#C[C@]1(O)CC[C@H]2[C@@H]3CCC4=CC(=O)CCC4=C3[C@@H](c3ccc(N(C)C)cc3)C[C@@]21C [Mifepristone]	46.9% (inactive)
CCCCCOC(=O)Nc1nc(=O)n([C@@H]2O[C@H](C)[C@@H](O)[C@H]2O)cc1F [Capecitabine]	40.5% (inactive)
N[C@@H](CC(=O)N1CCn2c(nnc2C(F)(F)F)C1)Cc1cc(F)c(F)cc1F [Sitagliptin]	44.6% (inactive)
Cc1c(CN2CCN(C(=O)[C@H](C)O)CC2)sc2c(N3CCOCC3)nc(-c3cnc(N)nc3)nc12	34.5% (inactive)
Nc1ccccc1NC(=O)c1ccc(CNc2nccc(-c3cccnc3)n2)cc1 [Mocetinostat]	12.6% (active)
CNC(=O)[C@H](Cc1ccccc1)NC(=O)[C@H](CC(C)C)[C@H](CSc1cccs1)C(=O)NO [Batimastat]	41.9% (inactive)
Cc1nc(-c2ccc(OCC(C)C)c(C#N)c2)sc1C(=O)O [Febuxostat]	42.1% (inactive)
Cc1cnc(NC(=O)Nc2cc(Br)c(C)cc2OC[C@@H]2CNCCO2)cn1	28.6% (inactive)
NC(=S)N/N=C/c1ncccc1N [Triapine]	17.4% (active)

SMILES	percentage of GFP+
CNC(=O)c1c(F)cccc1Nc1nc(Nc2cc3c(cc2OC)CCN3C(=O)CN(C)C)nc2[nH]ccc12	50.1% (inactive)
CCCCCCCCCCCC1=C(O)C(O)=CC(=O)C1=O [Embelin]	51.4% (inactive)
Cn1cnc2c(F)c(Nc3ccc(Br)cc3F)c(C(=O)NOCCO)cc21	44.7% (inactive)
CC(C)CN(C[C@@H](O)[C@H](Cc1ccccc1)NC(=O)O[C@H]1CO[C@H]2OCC[C@H]21)S(=O)(=O)c1ccc(N)cc1 [Darunavir]	45.7% (inactive)
C#Cc1cccc(Nc2ncnc3cc(OCCOC)c(OCCOC)cc23)c1 [Erlotinib]	7.35% (active)
Nc1ccccc1NC(=O)c1ccc(CNC(=O)OCc2cccnc2)cc1 [Entinostat]	32% (inactive)
C=CC1=C(C(=O)O)N2C(=O)[C@@H](NC(=O)/C(=N\O)c3csc(N)n3)[C@H]2SC1 [Cefdinir]	49.9% (inactive)
CC(=O)[C@]1(O)Cc2c(O)c3c(c(O)c2[C@@H](O[C@H]2C[C@H](N)[C@H](O)[C@H](C)O2)C1)C(=O)c1ccccc1C3=O [Idarubicin, Idarubicin Hydrochloride]	19.9% (active)
CO/C(O)=C1\C(C)=NC(C)=C(C(=O)O[C@@H]2CCCN(Cc3ccccc3)C2)[C@@H]1c1cccc([N+](=O)[O-])c1 [Benidipine]	41.8% (inactive)
Cc1cc(C#N)cc(C)c1Oc1nc(Nc2ccc(C#N)cc2)nc(N)c1Br [Etravirine]	35% (inactive)
O=C(c1ccccc1)c1ccc2n1CCC2C(=O)O (configuration not stated) [Ketorolac]	38.6% (inactive)
Nc1cccc2c1C(=O)N(C1CCC(=O)NC1=O)C2=O (stereo not drawn) [Pomalidomide]	46.7% (inactive)
C#Cc1cccc(Nc2ncnc3cc(OC)c(OCCCCCCC(=O)NO)cc23)c1	37.4% (inactive)
CCCC(C)NC(=O)c1ccc(Cl)c(Cl)c1 (configuration not stated)	45.8% (inactive)
N#Cc1ccc2[nH]c(O)c(-c3ccc(CN4CCOCC4)cn3)c2c1	40.8% (inactive)
COC(=O)[C@H](Cc1ccccc1)NC(=O)[C@@H](N)CC(=O)O [Aspartame]	44.2% (inactive)
CN(C)CCOC(c1ccccc1)c1ccccc1 [Diphenhydramine]	47.9% (inactive)
CNCC[C@H](Oc1cccc2ccccc12)c1cccs1 [Duloxetine]	33.8% (inactive)
CC(C)c1nc(CN(C)C(=O)N[C@@H](CCN2CCOCC2)C(=O)N[C@H](CC[C@H](Cc2ccccc2)NC(=O)OCc2cncs2)Cc2ccccc2)cs1 [Cobicistat]	43.4% (inactive)
CN1CC[C@H](c2c(O)cc(O)c3c(=O)cc(-c4ccccc4Cl)oc23)[C@H](O)C1 [Flavopiridol]	4.28% (active)
C[C@H](N[C@@H](CCc1ccccc1)C(=O)O)C(=O)N1CCC[C@H]1C(=O)O [Enalaprilat]	36.7% (inactive)

SMILES	percentage of GFP+
NC(Cc1c[nH]c2ccc(O)cc12)C(=O)O (configuration not stated) [5-hydroxytryptophan (5-HTP)]	41.1% (inactive)
CC(C)c1cc(-c2nnc(O)n2-c2ccc3c(ccn3C)c2)c(O)cc1O [Ganetespib]	4.48% (active)
COC(=O)CCSCc1ccc(-c2onc(C)c2NC(=O)OC(C)c2ccccc2Cl)cc1 (configuration not stated)	43.9% (inactive)
O=C(c1ccc(OCCN2CCCCC2)cc1)c1c(-c2ccc(O)cc2)sc2cc(O)ccc12 [Raloxifene]	16.8% (active)
CCc1cnn2c(NCc3ccc[n+]([O-])c3)cc(N3CCCC[C@H]3CCO)nc12 [Dinaciclib]	13% (active)
CC(=O)O[C@H]1C[C@@H]2CC[C@@H]3[C@H](CC[C@@]4(C)[C@H]3C[C@H]([N+]3(C)CCCCC3)[C@@H]4OC(C)=O)[C@@]2(C)C[C@@H]1N1CCCCC1 [Vecuronium]	47% (inactive)
CC1(C)CC(=O)c2c(C(F)(F)F)nn(-c3ccc(C(N)=O)c(N[C@H]4CC[C@H](OC(=O)CN)CC4)c3)c2C1	6.23% (active)
CCCCOc1ccc(C(=O)CCN2CCCCC2)cc1 [Dyclonine]	47.1% (inactive)
Cc1ccc(NC(=O)c2ccc(CN3CCN(C)CC3)cc2)cc1Nc1nccc(-c2cccnc2)n1 [Imatinib, Imatinib Mesylate]	32.5% (inactive) and 39% (inactive)
CN1c2cc(O)c(N=NC(N)=O)cc2CC1S(=O)(=O)O (configuration not stated) [Carbazochrome sodium sulfonate]	43% (inactive)
COc1ccc(Cn2ccc3ccc(C(=O)NO)cc32)cc1	47.2% (inactive)
Cc1cccc(C)c1OCC(C)N (configuration not stated) [Mexiletine]	46% (inactive)
CC(C)(C)c1cc(C(C)(C)C)c(NC(=O)c2cnc3ccccc3c2O)cc1O [Ivacaftor]	38% (inactive)
COc1ccccc1N1CCN(CCN2C(=O)CC3(CCCC3)CC2=O)CC1 [Bmy 7378 Dihydrochloride]	43.4% (inactive)
OC1(c2ccc(Cl)c(C(F)(F)F)c2)CCN(CCCC(c2ccc(F)cc2)c2ccc(F)cc2)CC1 [Penfluridol]	55.9% (inactive)
COc1cc(-c2ncn(/C=C\C(=O)OC(C)C)n2)cc(C(F)(F)F)c1	14.1% (active)
OC[C@H]1O[C@@H](n2cnc3c(O)ncnc32)[C@H](O)[C@@H]1O [Inosine]	47.7% (inactive)
CC(C)OC(=O)OCOP(=O)(CO[C@H](C)Cn1cnc2c(N)ncnc21)OCOC(=O)OC(C)C [Tenofovir Disoproxil]	37.9% (inactive)
CC(C)n1c(/C=C/[C@@H](O)C[C@@H](O)CC(=O)O)c(-c2ccc(F)cc2)c2ccccc21 [Fluvastatin]	19.7% (active)
COc1ccc(-c2ccc3c(N4CCOCC4)nc(N4C[C@@H](C)O[C@@H](C)C4)nc3n2)cc1CO	23.7% (inactive)
